# Source: PubChem BioAssay (National Center for Advancing Translational Sciences (NCATS))
# IL-1B inflam inh – inflammasome signaling inhibition, IL-1 beta readout | THP-1 LPS/ATP IL-1B secretion, AlphaLISA, 16 h; hits give low values | activity change, % at 57.5 µM | hit rate 4.7% among 360,000 | AID 743279; in the data active means activity change below about -50%; inconclusive means mostly about -30% to -49%
#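 THP-1 cells pretreated 1 hr with compounds (up to 57.5 uM final), then stimulated with LPS (250 ng/mL final) plus ATP (1.25 mM final); secreted IL-1B measured by AlphaLISA after 16 hr, decreased signal indicating inhibition.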
# ELG1 DNA repair – inhibitors of ELG1-dependent DNA repair in HEK293T cells; HEK293T ELG1-luciferase reporter, luminescence, 16 h; DNA damage induced by 5-fluorouridine; Potency, µM (highest dose often 46.1 µM), inactives show at the top dose activity change, negative = inhibition, usual class: inhibitors; hit rate 2.3% among 330,000; AID 504467; further: potency means the concentration at half of the fitted maximal effect; nearly all actives have a fitted effect of over 55% in size
#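 Cells (2,000 per well) received 5-fluorouridine plus test compound or DMSO and were incubated 16 hr at 37 °C, 5% CO2. Luciferase activity was read by luminescence 30 min after ONE-Glo addition; signal suppression marked inhibition of damage-induced ELG1 function.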
# HT1080 IDH1KD tx – HT-1080 IDH1 knockdown cell toxicity (counter line); HT-1080 IDH1 knockdown viability, ATP luminescence, 48 h; Potency, µM (highest dose often 46.1 µM), inactives show at the highest dose activity, negative = toxicity, most hits filed as cytotoxic; hit rate 2% among 360,000; AID 686971;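 further: potency means the concentration at half of the fitted maximal effect; 0% = DMSO wells and -100% = cell-free medium wells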
#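 In this qHTS, HT-1080 cells depleted of IDH1 are exposed for 48 h at 37 °C to compound titrations. Toxicity is scored from CellTiter-Glo luminescence, with DMSO as full viability and medium alone as none.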
# TDP1 cell noCPT – qHTS for Inhibitors of human tyrosyl-DNA phosphodiesterase 1 (TDP1): qHTS in cells in absence of CPT | AID 686978, 2013 | DT40 Tdp1-/- hTDP1 cells, no CPT, ATP luminescence, 48 h | hit rate 15% among 420,000 | Potency, µM (titrated, usually from 46.2 µM), without a hit: at the top dose activity change, negative = growth inhibition, hits mostly inhibitors; further: potency means the concentration at half of the fitted maximal effect; nearly all actives have a fitted effect of over 55% in size
#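 Growth of hTDP1-complemented DT40 Tdp1-knockout cells is measured by ATP luminescence after at least 48 hr compound exposure at 37 °C, with DMSO substituting for the 20 nM CPT used in the parallel screen.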
# HT1080-NT tox – kills 2HG-producing HT-1080-NT fibrosarcoma cells; HT-1080-NT fibrosarcoma viability, CellTiter-Glo ATP luminescence, 48 h; Potency, µM (doses to about 46.1 µM), for the others: top-dose activity, negative = less viability, hits mostly cytotoxic; hit rate 1.6% among 360,000; AID 686970;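 further: NT is the 2HG producing partner of a matched IDH1 knockdown line; potency means the concentration at half of the fitted maximal effect; 0% = DMSO-treated cells and -100% = media-only wells without cells; nearly all actives have a fitted effect of over 55% in size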
#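 Viability of the 2HG-overproducing fibrosarcoma line after 48 hours of compound exposure at 37 degrees C was determined by luminescence with CellTiter-Glo, and concentration-effect curves were then fitted and categorized.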
# DT40 TDP1 CPT – DT40-hTDP1 cell growth loss with CPT; AID 686979; Potency, µM (highest dose often 46.2 µM), for the others: top-dose activity change, negative = growth inhibition, most hits filed as inhibitors; chicken DT40 Tdp1-/-;hTDP1 cells + 20 nM CPT, ATP luminescence, 48 h; hit rate 12% among 420,000; further: potency means the concentration at half of the fitted maximal effect; nearly all actives have a fitted effect of over 55% in size
#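 Chicken DT40 Tdp1-/- cells complemented with human TDP1, 400 cells/well, exposed to compounds plus 20 nM camptothecin for at least 48 h at 37 C; viability read as ATP content by CellTiter-Glo luminescence.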
# * marks the source's active call; other numbers are inactive results; i = inactive; ? = inconclusive; · = not tested or not shown; [ ] = remark or other dose. The list is not random: actives were taken first. Their share in the collection is about 19%. Unless noted, the call rests on the fitted dose curve; in most records, active means well fitted curve in the direction sought with a large enough effect; inconclusive means small, poorly fitted or top-dose-only effect, or another doubt; inactive means no such curve, though single readings can be large; an effect the other way counts as inactive or inconclusive. Unless noted, on the % scale 0 is the no-effect control and ±100 the full control effect.
SMILES,IL-1B inflam inh,ELG1 DNA repair,HT1080 IDH1KD tx,TDP1 cell noCPT,HT1080-NT tox,DT40 TDP1 CPT
CCc1ccc(C2=NNC(=Nc3c(C)n(C)n(-c4ccccc4)c3=O)SC2)cc1,16.1,10.5%,1.4%,-28.9%,1.0%,4.0%
O=C(/C=C/c1cccnc1)c1ccccc1O,-2.3,5.3%,-12.8%,?,-11.1%,?
CCOc1ccc(-n2c(=O)c3c(C)c(C)sc3n(Cc3ccc(C(C)(C)C)cc3)c2=O)cc1,·,·,·,?,·,20.6µM*
CC1CS(=O)(=O)CCN1/N=C/c1ccc([N+](=O)[O-])o1 (configuration not stated),·,·,·,?,·,-8.8%[21.1 µM]
O=C(NCc1ccccc1OC(F)(F)F)C1CCC(=O)N(CCc2ccccn2)C1 (configuration not stated),-9.4,·,14.0%,6.1%,16.2%,10.0%
COc1ccc(Br)cc1CNC(=O)CCc1nc(-c2ccc(C)cc2)no1,6.4,-19.7%,-9.4%[9.24 µM],?,-16.1%,-21.6%
O=C(CSc1nnc(Cc2cccs2)n1Cc1ccco1)Nc1cc(Cl)cc(Cl)c1,?,?,-24.4%,?,-24.3%,25.9µM*
COc1ccc(S(=O)(=O)N2CCCOC2CNC(=O)C(=O)NCc2ccco2)cc1 (configuration not stated),0.0,-4.7%,1.6%,2.0%,6.3%,3.4%
COC(=O)COc1ccc2c(c1)O/C(=C\c1cccc([N+](=O)[O-])c1)C2=O,-1.0,4.3%,-1.0%,13µM*,2.1%,18.4µM*
CC1CCCN(c2cc3c(cc2F)c(=O)c(S(=O)(=O)c2cccc(Cl)c2)cn3C)C1 (configuration not stated),·,·,·,23.1µM*,·,?
COc1ccccc1-c1nnc(NC(=O)c2ccc(S(=O)(=O)N(C)Cc3ccccc3)cc2)o1,33.7,?,?,9.2µM*,?,13µM*
O=C(c1cc2cc(F)ccc2[nH]1)N1CCc2ccccc21,48.1,?,-0.4%,-12.4%,0.4%,?
C[C@@H](CSc1ccccc1)CN1CC[C@H](NC(=O)OCc2ccccc2)CCC1=O,14.8,?,2.1%,10µM*,-2.1%,?
CCOc1ccc(NC(=O)COC(=O)c2cc(S(=O)(=O)N3CCCC3)ccc2C)cc1,-14.6,-23.2%,-12.3%,?,0.4%[9.24 µM],20.6µM*
CCC(CC)N1CCN(C(=O)c2cc(OC)c(OC)c(OC)c2)CC1,0.0,-11.0%,-4.6%,14.3%,-0.5%,-3.8%
CCOC(=O)C1CCCN(C2=C(NS(=O)(=O)c3ccc(Br)cc3)C(=O)c3ccccc3C2=O)C1 (configuration not stated),8.5,?,-16.2%,16.4µM*,?,18.4µM*
COC(=O)[C@]12CCCCC=C1N(Cc1ccc3c(c1)OCO3)C(=O)[C@H](CC(=O)N1CCN(C(=O)C3CC3)CC1)C2,-2.8,·,-1.2%,?,1.2%,?
Cn1cc(SCC(N)=O)c2ccccc21,0.3,?,12.0%,-3.2%,-3.3%,-16.9%
COc1ccc(-n2c(=O)c3ccccc3n(Cc3ccc(F)cc3Cl)c2=O)cc1OC,·,·,·,-1.3%,·,-4.8%
O=C(Nc1nc2ccccc2n1CCN1CCOCC1)c1cn(-c2ccccc2)nc1-c1ccccc1,60.1,18.4µM*,?,18.4µM*,?,18.4µM*
COc1ccc(Nc2c3c(nc4ccccc24)CCC3)cc1,·,-27.1%,?,20.6µM*,23.1µM*,?
Cc1ccc(-c2noc(CCC(=O)Nc3ccc4c(c3)OCO4)n2)cc1,-0.6,9.1%,-22.4%,?,-15.3%,?
O=C1NC(=O)c2cc3ccccc3cc21,-14.3,0.0%,10.7%,-22.6%,-2.1%,6.7%
O=C(C(=O)N(C1CCCCC1)C1CCCCC1)c1ccccc1,7.9,·,?,7.31µM*,-21.8%,10.3µM*
C[C@]12c3[nH]c4ccccc4c3CCN1C(=O)C(CC(=O)NCC13CC4CC(CC(C4)C1)C3)C[C@@H]2C(=O)N1CCCCC1 (some centres not stated),-63.6*,?,?,25.9µM*,?,20.6µM*
SMILES,IL-1B inflam inh,ELG1 DNA repair,HT1080 IDH1KD tx,TDP1 cell noCPT,HT1080-NT tox,DT40 TDP1 CPT
Cc1ccc(C)c(C(=O)OCC(=O)Nc2cccc(S(=O)(=O)N3CCCCC3)c2)c1,0.0,-7.9%,?,10.3µM*,?,18.4µM*
CC(C(=O)O)n1cc(C#N)c(=O)[nH]c1=O (configuration not stated),15.9,·,21.8%,-8.4%,20.1%,-15.4%
CCCn1cc(CN2CCC(n3nccc3NC(=O)c3ccc4c(c3)OCO4)CC2)c(C)n1,20.6,18.5%,5.9%,8.7%,2.6%,-0.2%
CCOC(=O)N1C(=O)[C@@](c2ccc(Cl)cc2)(C(C)C)N1C(=O)OCC,-112.8*,?,?,?,?,20.6µM*
CCOc1ccc(NS(=O)(=O)c2cc(NC(=O)c3ccc(C)cc3)ccc2Cl)cc1,-2.8,6.51µM*,3.66µM*,2.59µM*,2.31µM*,3.66µM*
CCCC1OC2CC3C4CCC5=CC(=O)C=CC5(C)C4C(O)CC3(C)[C@]2(C(=O)CO)O1 (some centres not stated),·,·,·,?,·,16.4µM*
CCCCC(=O)NC1(C(F)(F)F)C(=O)Nc2c1c(=O)[nH]c(=O)n2-c1ccc(C)c(C)c1 (configuration not stated),·,·,·,-5.6%,·,-14.1%
COc1cccc(C(=O)N2c3nc(-c4ccco4)nn3C3(CCCCC3)[C@@H]3CCCC[C@@H]32)c1,·,·,·,16.4µM*,·,?
COc1ccc(S(=O)(=O)c2nnn(-c3ccc(C(C)C)cc3)c2C)cc1,·,·,·,14.6µM*,·,14.6µM*
CCC(CC)C(=O)OCC(=O)Nc1cc(OC)c([N+](=O)[O-])cc1C,14.2,?,-1.0%,?,3.4%,-19.1%
Cc1cccc(N2CCN(C(=O)c3ccc4nc(-c5ccco5)c(-c5ccco5)nc4c3)CC2C)c1 (configuration not stated),?,?,-20.5%,18.4µM*,0.8%,18.4µM*
